According to PubChem BioAssay AID1063 (University of Pittsburgh Molecular Library Screening Center, 2008):
The whole screen tested about 200,000 compounds, of which about 18,000 (9%) were called active. Cut-off read from the data, not from the text of the source: active = inhibition above about 50%; inactive = the rest. Many of the other results were omitted from the sample, so actives are more common in it than they were.

Assay: antileishmanial activity against promastigotes – primary screen (AID 1063);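 note: promastigotes grown with compound for 44 hours at 28 °C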
Details: Leishmania major promastigotes, resazurin fluorescence viability; at 10 µM; active compounds read high

| SMILES | inhibition |
| --- | --- |
| O=C(O)C1CC=CCC1C(=O)Nc1ccccc1C(=O)N1CCN(c2ccccc2)CC1 (centres undefined) | -4.97% (inactive) |
| COc1ccc(CSc2nc(N3CCOCC3)c3c(c2C#N)CC(C)(C)OC3)cc1 | 66.8% (active) |
| CCO[C@@H]1OC(C(=O)N2CCOCC2)=C[C@H](C)[C@H]1CCCO | -9.37% (inactive) |
| Cn1cccc1C(C#N)c1ccccc1C#N (centres undefined) | 4.16% (inactive) |
| COc1cc(OC)cc(-c2nnc(N(C)C(=O)c3ccncc3)s2)c1 | -3.83% (inactive) |
| COc1ccc(S(=O)(=O)N(C)C)cc1NC(=O)CSc1ncccn1 | 6.96% (inactive) |
| CCOc1ccc(NC(=O)CCC(=O)N/N=C/c2ccc([N+](=O)[O-])s2)cc1 | 96.6% (active) |
| CC(C)C1Nc2c(C(=O)O)cccc2C(Nc2ccccc2C(=O)O)C1(C)C (centres undefined) | 0.14% (inactive) |
| Cc1cc(C(=O)N/N=C/c2ccc(N3CCOCC3)cc2)c(C)o1 | 7.7% (inactive) |
| Fc1ccc(CNCc2ccc(Br)cc2)cc1 | 84.8% (active) |
| CC(C)(c1ccccc1)c1ccc(OCCN)cc1 | 51.4% (active) |
| COc1ccccc1CC(=O)Nc1ccc(F)cc1F | -6.42% (inactive) |
| CCOC(=O)c1cnc2[nH]c3ccccc3n2c1=O | 7.85% (inactive) |
| CCCCCOC(=O)C1=C(C)Nc2nnnn2C1c1ccc(OC)c(OC)c1OC (centres undefined) | 92.7% (active) |
| O=C(Cn1nnc2ccccc2c1=O)NCc1ccc(Cl)cc1 | -4.83% (inactive) |
| CCN(CC)N=Nc1cccc(NC(C)=O)c1 | -3.03% (inactive) |
| O=C(Nc1nnc(C2CC2)s1)C1=NN(C2CCS(=O)(=O)C2)C(=O)CC1 (centres undefined) | -3.9% (inactive) |
| O=C(Oc1ccc([N+](=O)[O-])cc1)c1ccc(Cl)c(S(=O)(=O)N2CCCCC2)c1 | 56.8% (active) |
| CCc1nnc(NC(=O)CSc2nc3ccccc3c(=O)n2CCCOC)s1 | 11.7% (inactive) |
| COc1ccc(CCNC(=O)CN(c2ccccc2)S(C)(=O)=O)cc1 | -6.75% (inactive) |

| SMILES | inhibition |
| --- | --- |
| Cc1ccsc1C1C(C#N)=C(N)OC2=C1C(=O)CC(C)(C)C2 (centres undefined) | 9.53% (inactive) |
| CCOC(=O)N1CCN(S(=O)(=O)c2cc(Br)cc3c2N(C(=O)C2CC2)CC3)CC1 | -13.7% (inactive) |
| COC(=O)c1onc(-c2c(OC)cc(OC)cc2OC)c1C(=O)OC | -8.2% (inactive) |
| CCOc1ccc2nc(SC(CC)C(=O)Nc3cc(C)on3)sc2c1 (centres undefined) | 6.15% (inactive) |
| COc1ccc(N2CCN(C(C)=C3C(=O)c4ccccc4C3=O)CC2)cc1 | 0.6% (inactive) |
| CCC(C(=O)Nc1ccc(C(C)C)cc1)c1ccccc1 (centres undefined) | -1.77% (inactive) |
| CC(C)(C)C(=O)CSc1nc2ccccc2o1 | 4.86% (inactive) |
| OCC(O)CN(c1ccccc1)c1ccccc1 (centres undefined) | -1.63% (inactive) |
| O=C(CN1CCN(S(=O)(=O)/C=C/c2ccccc2)CC1)Nc1ccc(N2CCOCC2)cc1 | 7.17% (inactive) |
| COC(=O)CN1C(=S)N(c2ccccc2)C(=O)C1CC(=O)Nc1ccc(Cl)cc1 (centres undefined) | 50.4% (active) |
| CC(C)C(c1nnnn1C1CCCC1)N1CCN(c2ccccc2F)CC1 (centres undefined) | 33% (inactive) |
| Cc1onc(-c2ccccc2)c1C(=O)N1CCOCC1 | 0.76% (inactive) |
| Cc1nnc(SCC(=O)NNC(=O)c2ccc(Cl)cc2)n1CC1CCCO1 (centres undefined) | -2.51% (inactive) |
| COc1ccc(CCNC(=O)COC(=O)C2CCCCC2)cc1 | -2.53% (inactive) |
| CC(Nc1nc(N2CCCC2)nc2ccccc12)c1ccccc1 (centres undefined) | 100% (active) |
| CC(C)c1nc(CNC(=O)CC2C(=O)NCCN2Cc2ccoc2)cs1 (centres undefined) | -2.52% (inactive) |
| CCOC(=O)CNC(=O)CSc1ccc2nnc(-c3cccnc3)n2n1 | 4.24% (inactive) |
| CCOC(=O)c1cnc(-n2nc(C)cc2C)nc1Nc1cccc(C(C)=O)c1 | 4.22% (inactive) |
| O=C(c1cccc([N+](=O)[O-])c1)N1CCN(C(=O)c2ccco2)CC1 | 0.98% (inactive) |
| CN(CCc1cnn(C)c1)Cc1cn(C)nc1-c1ccccc1F | -3.32% (inactive) |

| SMILES | inhibition |
| --- | --- |
| CCCN(CCC)CCNC(=O)c1cc2c(C)nc3ccccc3c2o1 | 56.9% (active) |
| COc1ccccc1-c1nc(SC)n[nH]1 | -6.03% (inactive) |
| Cc1c(Cl)cccc1NC(=S)NCc1ccc2c(c1)OCO2 | 81.5% (active) |
| CCN(CCCNC(=O)CSc1cc(=O)n(C)c2cc(Cl)ccc12)Cc1ccccc1 | 20.1% (inactive) |
| O=C(CCNC(=O)c1ccc([N+](=O)[O-])cc1)Nc1ccccc1N1CCOCC1 | 7.58% (inactive) |
| O=C(NCCCN1CCOCC1)c1ccccc1NS(=O)(=O)c1ccc(Br)cc1 | -7.24% (inactive) |
| O=C(CSc1nc2ccccc2o1)N1c2ccccc2Sc2ccc(Cl)cc21 | 71.7% (active) |
| COCCCNC(=O)Cn1c(=O)n(Cc2ccccc2Cl)c(=O)c2cc(OC)c(OC)cc21 | -3.45% (inactive) |
| CCc1cccc(OC2OC(CO)C(O)C(O)C2NC(C)=O)c1 (centres undefined) | -8.46% (inactive) |
| CS(=O)(=O)n1nc(-c2ccccc2)nc1NCc1ccco1 | -5.02% (inactive) |
| COC(=O)CSc1nccc(-c2cccs2)n1 | 1.92% (inactive) |
| Cc1cccc(C(=O)OCC(=O)NCC(C)C)c1O | -1.6% (inactive) |
| O=c1c(Cl)c(NC2CC2)cnn1-c1ccccc1 | -1.71% (inactive) |
| O=C(CSc1ccccc1F)NC1CCS(=O)(=O)C1 (centres undefined) | 1.43% (inactive) |
| O=C(Nc1ccc(Br)cn1)c1ccc([N+](=O)[O-])cc1Cl | 13.7% (inactive) |
| CSc1sc(C)cc1C1C(C#N)=C(N)N(c2cccnc2)C2=C1C(=O)CCC2 (centres undefined) | 7.04% (inactive) |
| COc1ccccc1C(c1nnnn1CC1CCCO1)N1CCN(c2ccccc2)CC1 (centres undefined) | 6.1% (inactive) |
| O=S(=O)(Nc1ccccn1)c1cccc(S(=O)(=O)c2ccc(Cl)cc2)c1 | -10.8% (inactive) |
| O=C(Nc1cccc(NC(=O)N2CCN(c3ccccc3)CC2)c1)N1CCN(c2ccccc2)CC1 | 35.8% (inactive) |
